Bioassay records (PubChem)
FAS-TE inh – blocks the thioesterase domain of human fatty acid synthase; inhibition, % at 15 µM; recombinant FAS-TE, OMFH fluorogenic substrate, fluorescence endpoint; hit rate 0.67% among 360,000; AID 602261; P49327;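 active means compounds whose normalised, plate-corrected inhibition of enzyme fluorescence in the single-dose primary screen is 50% or more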;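 further: 0% = DMSO with enzyme and 100% = substrate without enzyme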
ATG4B inh – ATG4B (human) cysteine protease inhibition | Q9Y4P1 | ATG4B cleavage of LC3-PLA2, NBD-HPC fluorescence, 1 h | inhibition, % at 8.33 µM | hit rate 0.51% among 340,000 | AID 504462; in the data active means inhibition above about 40%
Target sequence (Q9Y4P1 whole entry, looked up): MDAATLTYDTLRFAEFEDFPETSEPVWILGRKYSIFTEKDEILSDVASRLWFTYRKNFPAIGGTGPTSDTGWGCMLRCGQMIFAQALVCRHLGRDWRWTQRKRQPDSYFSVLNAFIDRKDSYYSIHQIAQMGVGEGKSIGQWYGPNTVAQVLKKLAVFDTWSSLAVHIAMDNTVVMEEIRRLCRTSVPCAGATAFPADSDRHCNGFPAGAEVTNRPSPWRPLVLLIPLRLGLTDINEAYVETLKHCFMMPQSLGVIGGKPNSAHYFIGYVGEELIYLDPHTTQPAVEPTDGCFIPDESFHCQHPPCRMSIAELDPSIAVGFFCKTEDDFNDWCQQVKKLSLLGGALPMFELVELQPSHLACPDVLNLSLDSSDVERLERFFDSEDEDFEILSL
Mot1-301 SUMO – SUMOylation pathway inhibition by Mot1-301 growth rescue; hit rate 1% among 320,000; S. cerevisiae Mot1-301 growth rescue, ATP luminescence, 38.5C; percent above DMSO median, 100 means doubled; AID 2716; growth rescue, % at 18.8 µM;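 active means every valid replicate shows activation above 250% relative to neutral control wells; inactive means the rest, any valid replicate at or below 250%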;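 further: OY570 slx delta 5 strain wells were the positive control but not used for scaling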
Calb FLC – affects C. albicans growth with fluconazole. growth inhibition, % (concentration not given with the values). C. albicans CaCi-2 (fluconazole-resistant clinical isolate) + fluconazole, Alamar Blue growth, 48 h. hit rate 0.57% among 300,000. AID 1979;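 active means growth inhibition above about 58% in most replicates, limit read from the data, passing the limit was not always enough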;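 further: all wells also contain fluconazole at 8 µg/ml as a sub-toxic cotreatment; 0% = median of DMSO wells and 100% = median of geldanamycin control wells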
NadD inh – NadD (S. aureus) enzyme inhibition; purified NadD enzyme, colorimetric absorbance read-out; inhibition, % at 20 µM; hit rate 0.78% among 360,000; in the data active means inhibition above about 26%
FAS-TE conf – FAS thioesterase (human) inhibition, confirmation. recombinant FAS-TE, OMFH fluorogenic substrate, fluorescence. hit rate 45% among 2,300. shares compounds with FAS-TE inh. inhibition, % at 15 µM;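 active means compounds inhibiting the enzyme by at least 50% at 15 µM in any one of the replicates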;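 further: 0% = enzyme with DMSO only and 100% = wells lacking enzyme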
The depositor's hits bear a star. Shown are actives, neighbours in structure and some others; about 3.1% of the full set was active somewhere.

Screening O=S(=O)(c1ccc(N2CCC(c3ccc(Cl)cc3)=N2)cc1)N(CCO)CCO returned FAS-TE inh 89*, ATG4B inh -27, Mot1-301 SUMO -5, Calb FLC 36, NadD inh -13 and FAS-TE conf 93*.
CCn1cc(C(=O)OCC(=O)Nc2c(C)n(C)n(-c3ccccc3)c2=O)c(=O)c2ccc(C)nc21 was read as FAS-TE inh -10, ATG4B inh 0, Mot1-301 SUMO -20, Calb FLC 3 and NadD inh 0.
Screening O=C(Cn1nc2ccccc2n1)N/N=C/c1cc(Cl)cc([N+](=O)[O-])c1O returned FAS-TE inh 61*, ATG4B inh 13, NadD inh 21 and FAS-TE conf 52*.
`Cc1coc2c1C(=O)C(=O)c1c-2ccc2c1CCCC2(C)C` gave FAS-TE inh 58*, ATG4B inh -4, Mot1-301 SUMO 25, Calb FLC 13, NadD inh 33* and FAS-TE conf 22.
Screening O=C1c2ccccc2C(=O)c2c1ccc(C(=O)N1CCCCC1)c2NCCO returned FAS-TE inh 21, ATG4B inh -4, Mot1-301 SUMO -3, Calb FLC 33 and NadD inh 6.
Cc1cc(C(=O)N2CCC2(C)C(=O)NCc2cccc3ccccc23)nn1C (stereo not given) was read as FAS-TE inh -2 and NadD inh 0.
`O=c1cc2c(nn1Cc1cccc([N+](=O)[O-])c1)-c1ccccc1CC2` gave FAS-TE inh 71*, ATG4B inh 3, Mot1-301 SUMO -10, Calb FLC 7, NadD inh -2 and FAS-TE conf 24.
`CN(C)c1ccc(P(=O)(Nc2ccc([N+](=O)[O-])cc2)N2CCOCC2)c(NC(=O)c2cccs2)c1` (stereo not given) gave FAS-TE inh 54*, ATG4B inh -3, Mot1-301 SUMO -3, Calb FLC -5, NadD inh -3 and FAS-TE conf 35.
For Cc1ccc(C2CC(c3ccc(Br)cc3)=NN2C(=O)CSC2=NN3CCCC(=O)N=C3S2)cc1 (stereo not given) the results were FAS-TE inh 54*, ATG4B inh 5, Mot1-301 SUMO -3, Calb FLC -4, NadD inh 16 and FAS-TE conf 10.
For O=C(CCN1C(=O)/C(=C\c2cccs2)SC1=S)Nc1nccs1 the results were FAS-TE inh -15, ATG4B inh -4, Mot1-301 SUMO -5, Calb FLC 1 and NadD inh 12.
Screening Nn1c(SCc2ccc([N+](=O)[O-])cc2)nc2ccccc2c1=O returned FAS-TE inh 32, ATG4B inh 8, Mot1-301 SUMO 26, Calb FLC -7 and NadD inh -7.
Screening N#C/C(=C\c1c(N2CCC(C(N)=O)CC2)nc2ccccn2c1=O)S(=O)(=O)c1ccc(Cl)cc1 returned FAS-TE inh 55*, ATG4B inh 3, Mot1-301 SUMO 39, Calb FLC 1, NadD inh 3 and FAS-TE conf 30*.
`COc1c(C=O)c2c(c(OC)c1OC)-c1ccc(OC)c(=O)cc1C(NC(C)=O)CC2` (stereo not given) gave FAS-TE inh -9, ATG4B inh -1 and NadD inh 0.
Screening CCc1nonc1NC(=O)c1oc2c(C)c(C)ccc2c1C returned FAS-TE inh 10, ATG4B inh 1, Calb FLC -4 and NadD inh -5.
Cc1ccccc1NC1=C(Cl)C(=O)OC1OC(=O)c1ccco1 (stereo not given) was read as FAS-TE inh 74*, ATG4B inh -4, Mot1-301 SUMO 10, Calb FLC -7, NadD inh 3 and FAS-TE conf 87*.
Screening COc1ccc(NC(=O)/C(C#N)=C\c2cc(C)n(-c3ccc4c(c3)OCO4)c2C)cc1 returned FAS-TE inh 54*, ATG4B inh 6, Mot1-301 SUMO -10, Calb FLC 1, NadD inh 17 and FAS-TE conf -5.
For O=C(OCc1ccccc1F)c1cnc(Cl)c(Cl)c1 the results were FAS-TE inh 22, ATG4B inh 3, Mot1-301 SUMO 27, Calb FLC -7 and NadD inh -5.
Screening O=C(Nc1nc(-c2ccccn2)cs1)c1ccc(Cl)s1 returned FAS-TE inh 9, ATG4B inh 4, Mot1-301 SUMO 42, Calb FLC -3 and NadD inh 0.
CC(=O)Nc1ccc(NC(=O)c2ccccc2S(=O)(=O)c2ccc([N+](=O)[O-])cc2)cc1 was read as FAS-TE inh 59*, ATG4B inh -11, Mot1-301 SUMO -7, Calb FLC -4, NadD inh -2 and FAS-TE conf 64*.
Screening CCCNC(=O)N1CCN(S(=O)(=O)c2ccc3c(c2)OCCO3)CC1 returned FAS-TE inh -9, ATG4B inh -2, Mot1-301 SUMO -2 and NadD inh -2.
CCOC1=C2CN(S(=O)(=O)c3ccc(C)cc3)[C@H](c3ccccc3)C[C@H]2[C@H]2C(=O)N(c3ccccc3)C(=O)[C@H]2C1 was read as FAS-TE inh 59*, NadD inh 9 and FAS-TE conf 29.
For O=C(/C=C/c1cccc([N+](=O)[O-])c1)NCCSCc1c(Cl)cccc1Cl the results were FAS-TE inh 65*, ATG4B inh 34, Mot1-301 SUMO 18, Calb FLC -1, NadD inh -7 and FAS-TE conf 53*.
Screening COc1ccc(NC(=O)/C(C#N)=C/c2c(C)nn(-c3ccc(F)cc3)c2Cl)cc1OC returned FAS-TE inh 56*, ATG4B inh -18, Mot1-301 SUMO -13, Calb FLC -1, NadD inh -11 and FAS-TE conf 33.
`COC(=O)N1C(=O)[C@](Cc2ccccc2)(c2ccccc2)N1C(=O)OC` gave FAS-TE inh 63*, ATG4B inh -11, Mot1-301 SUMO 33, Calb FLC -8, NadD inh -1 and FAS-TE conf 75*.
COc1ccc(CNC(=O)CSc2nnc(-c3ccc(NC(C)=O)cc3)n2C)cc1 was read as FAS-TE inh -6, ATG4B inh 5, Mot1-301 SUMO 0, Calb FLC 15 and NadD inh -3.
For COc1ccc(S(=O)(=O)N(C(=O)c2ccncc2)c2ccc3oc4c(c3c2)CCCC4)cc1 the results were FAS-TE inh 60*, ATG4B inh 3, Mot1-301 SUMO -14, Calb FLC 9, NadD inh 19 and FAS-TE conf 25.
Screening C=CCOc1c(Br)cc(/C=N/Nc2ccc(C(=O)O)cc2)cc1OCC returned FAS-TE inh 54*, ATG4B inh 15, Mot1-301 SUMO -13, Calb FLC 10, NadD inh 5 and FAS-TE conf 72*.
